This is an account of results in PubChem BioAssay AID504339 (National Center for Advancing Translational Sciences (NCATS), 2011).

The campaign covered roughly 390,000 compounds. About 17,000 (4.4%) were called active. A call without a number means that no potency is given here. About 8% were inconclusive and are not listed. Calls follow the shape of the dose curve; as a rule, active = well fitted inhibition curve with a large enough effect; inconclusive = small, poorly fitted or top-dose-only effect; inactive = no such curve, though single readings can be large or run the other way. The sample as a whole holds a higher share of actives than the screen did.
Potency is read from the fitted curve at half-maximal effect.

This assay deals with Lysine-specific demethylase 4A (Homo sapiens) (UniProt O75164). As to the kind of experiment: qHTS Assay for Inhibitors of JMJD2A-Tudor Domain. Also: nearly all actives have a fitted effect of over 50% in size. Conditions: AlphaScreen JMJD2A-Tudor / H3K4me3 peptide binding; series mostly up to 114 µM. For orientation: qHTS replaces the single test concentration by a dilution series.
Chain of Lysine-specific demethylase 4A (Homo sapiens) (O75164 whole entry, looked up, the tested form may be a part): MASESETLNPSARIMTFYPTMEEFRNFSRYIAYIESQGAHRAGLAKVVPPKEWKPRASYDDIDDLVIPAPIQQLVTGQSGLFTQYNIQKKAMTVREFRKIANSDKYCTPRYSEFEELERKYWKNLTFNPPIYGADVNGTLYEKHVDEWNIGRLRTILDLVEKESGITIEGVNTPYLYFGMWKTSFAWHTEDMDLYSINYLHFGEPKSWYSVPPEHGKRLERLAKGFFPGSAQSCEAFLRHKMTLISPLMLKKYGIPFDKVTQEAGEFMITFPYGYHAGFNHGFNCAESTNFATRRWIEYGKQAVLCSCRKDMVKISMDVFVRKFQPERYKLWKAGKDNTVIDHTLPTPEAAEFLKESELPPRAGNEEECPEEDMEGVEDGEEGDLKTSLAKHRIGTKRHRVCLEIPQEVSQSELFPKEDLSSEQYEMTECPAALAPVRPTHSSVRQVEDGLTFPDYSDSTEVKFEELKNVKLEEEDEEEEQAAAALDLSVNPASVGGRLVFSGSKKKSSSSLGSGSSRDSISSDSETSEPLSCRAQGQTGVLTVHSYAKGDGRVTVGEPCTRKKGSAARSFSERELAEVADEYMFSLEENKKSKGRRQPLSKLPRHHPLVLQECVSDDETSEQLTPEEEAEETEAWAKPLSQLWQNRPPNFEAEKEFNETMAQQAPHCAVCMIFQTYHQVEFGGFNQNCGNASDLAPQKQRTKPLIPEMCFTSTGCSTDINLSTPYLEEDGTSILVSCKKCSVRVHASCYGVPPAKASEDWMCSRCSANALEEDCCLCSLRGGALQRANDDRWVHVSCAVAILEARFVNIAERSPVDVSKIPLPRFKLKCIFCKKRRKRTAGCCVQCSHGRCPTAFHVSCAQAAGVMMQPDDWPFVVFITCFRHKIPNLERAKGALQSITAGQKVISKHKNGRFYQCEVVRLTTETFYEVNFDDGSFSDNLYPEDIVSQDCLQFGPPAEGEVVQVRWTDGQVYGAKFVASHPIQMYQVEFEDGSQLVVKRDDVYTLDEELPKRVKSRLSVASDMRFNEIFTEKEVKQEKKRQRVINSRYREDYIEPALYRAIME
`CC(=O)C1(O)CCC2C3CCC4=C(Cl)C(=O)CCC4(C)C3CCC21C` (centres undefined): the Potency entry is “inactive”.

Consider `CC12CCC3C(CCC4CC(=O)CCC43C)C1CC(=NO)C2=O` (centres undefined), for which the Potency entry was “inactive”.

`CN(C)c1ccc(/C=C2\CC3C4CC=C5CC(O)CCC5(C)C4CCC3(C)C2=O)cc1` (centres undefined): the Potency entry is “inactive”.

Consider `Oc1ccc2c3c1OC1[C@H](O)CC[C@@]4(O)[C@@H](C2)N(CC2CC2)CC[C@]314` (some centres undefined), for which the Potency entry is “inactive”.

`C=Cn1ccnc1P(=S)(c1cc(N(CC)CC)ns1)c1nccn1C=C`: the Potency entry is “inactive”.

For the compound `COC(=O)C1=C(c2ccc(Cl)c(C(F)(F)F)c2)C[C@@H]2CC[C@H]1N2C(=O)NC(C)C`, the Potency entry was “inactive”.

As for `COc1ccc(Br)cc1CNCCc1cccc(Cl)c1`, the Potency was 22.4 µM (active).

As to `Cc1cccc(Cn2cccc(C(=O)Nc3ccc4c(c3)OCCO4)c2=O)c1`, the Potency result was “inactive”.

On to `COCc1cc(OC(=O)N(C)C)nc(-c2ccc(C)c(Cl)c2)n1`, for which the Potency result was “inactive”.

With `O=C(COC(=O)c1ccccc1)Nc1ccc(Cl)cc1C(=O)c1ccccc1`, the Potency entry is “inactive”.

`Cc1ccccc1NC(=O)COC(=O)c1cc(C)n(C2CC2)c1C`: the Potency entry was “inactive”.

Regarding `CC(=O)OC1C2(CC3N4C(=O)C5(CO)SSC4(CC31O)C(=O)N5C)OC(C)C(C)(C)C2=O` (centres undefined), the Potency result is “inactive”.

Consider `Cc1cc(-c2n[nH]c(=S)n2-c2ccc(C)c(C)c2)no1`, for which the Potency is 3.16 µM (active).

Turning to `O=C(Nc1ccc(Cl)cc1C(=O)c1ccccc1)c1cc(Cl)cc(Cl)c1`, the Potency entry was “inactive”.

On to `CCOC(=O)CC(SP1(=S)OCC2(CCCCO2)C(C2CCCCO2)O1)C(=O)OCC` (centres undefined), for which the Potency result is “inactive”.

Consider `c1cc2c(cc1C1OCC3C(c4ccc5c(c4)OCO5)OCC13)OCO2` (centres undefined), for which the Potency entry is “inactive”.

As to `CN(C)C(=O)Oc1cc(OC(=O)N(C)C)cc(C(O)CNC(C)(C)C)c1` (centres undefined), the Potency entry was “inactive”.

Take `Cc1ccc(N(C)C(=O)Oc2cccc3ccc(C)nc23)cc1`: the Potency result is “inactive”.

For the compound `CN1CCN(C(=S)SCC(=O)Nc2ccc(Cl)cc2C(=O)c2ccccc2)CC1`, the Potency was 44.7 µM (active).

On to `CCC(C)(O)C(=O)OC1C(=O)OC2CC3C(C)=CC(=O)C(O)C3(C)C3C4(O)OCC23C1C(C)C4O` (centres undefined), for which the Potency entry was “inactive”.

In the case of `O=C(N/N=C/c1c(O)n(C2CC2)c(=S)[nH]c1=O)c1ccccc1`, the Potency is 56.2 µM (active).

`O=C(N/N=C/c1c(O)n(C2CC2)c(=S)[nH]c1=O)c1ccccc1Cl`: the Potency was 89.1 µM (active).

Regarding `C[C@]12CC[C@H](O)CC1=C([N+](=O)[O-])CC1C2CC[C@@]2(C)C1CC[C@@H]2O` (some centres undefined), the Potency result is “inactive”.

On to `Cc1nc2ccccn2c1P(=S)(N1CCCCC1)N1CCCCC1`, for which the Potency result was “inactive”.
